Screening results: PubChem BioAssay, National Center for Advancing Translational Sciences (NCATS)
TsaE inh = qHTS Assay for Inhibitors of YjeE; AID 605, 2007; hit rate 0.05% among 71,000; purified YjeE enzyme, qHTS inhibition assay; Potency, µM; tRNA threonylcarbamoyladenosine biosynthesis protein TsaE (Escherichia coli (strain …
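Purified YjeE (10 uM) with BODIPY Texas Red-labeled ADP probe (2 uM); compounds pin-transferred, 15 min at room temperature. Binding inhibition read as decreased fluorescence polarization; ADP titration as control.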
p53ts 32C kill = qHTS Screen for Compounds that Selectively Target Cancer Cells with p53 Mutations: Cytotoxicity of p53ts Cells at the Permissive Temperature; hit rate 0.93% among 130,000; Potency, µM (titrated, usually from 46.1 µM), for inactives: at the top dose activity change, negative = cytotoxicity, most hits filed as cytotoxic; AID 924, 2007; H1299-p53A138V at 32C, ATP luminescence viability, 24 h;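 further: potency means the concentration at half of the fitted maximal effect; 0% = DMSO and -100% = full killing by reference compound; nearly all actives have a fitted effect of over 55% in size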
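ATP-content luminescence (ATPlite) read-out after 24 h compound exposure at 32C in H1299-p53A138V cells (600/well). Tested up to 46 uM. Normalized to DMSO (0%) and 100 uM tamoxifen (100% killing); Hill-fit AC50.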
p53ts 39C tox = qHTS Screen for Compounds that Selectively Target Cancer Cells with p53 Mutations: Cytotoxicity of p53ts Cells at the Nonpermissive Temperature | H1299-p53A138V viability at 39C, ATP luminescence, 24 h | Potency, µM (series often up to 46.1 µM), for the others: at the highest dose activity change, negative = cell killing, actives largely listed as cytotoxic | AID 902, 2007 | hit rate 1.5% among 130,000; further: potency means the concentration at half of the fitted maximal effect; on the % scale 0 is the no-effect control and ±100 the full control effect; nearly all actives have a fitted effect of over 55% in size
ERK AVP block = qHTS Assay for Inhibitors of the ERK Signaling Pathway using a Homogeneous Screening Assay; AID 995, 2007; Potency, µM (top dose mostly 57.5 µM), for the others: top-dose activity, negative = inhibition, actives largely listed as inhibitors; HEK293-V1b, vasopressin-stimulated pERK AlphaScreen; hit rate 0.99% among 72,000; further: potency means the concentration at half of the fitted maximal effect; on the % scale 0 is the no-effect control and ±100 the full control effect; nearly all actives have a fitted effect of over 55% in size
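Overnight-seeded V1b-HEK293 cells in 1% FBS got compound, then vasopressin (25 nM final, 5 min, 37C), then lysis buffer. AlphaScreen detection of phospho-ERK; activity normalized to basal and full-stimulation controls.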
Pol III holo inh = qHTS Assay for Inhibitors of DNA Polymerase III Holoenzyme System | reconstituted DNA polymerase III holoenzyme replication, biochemical | Potency, µM (top dose mostly 57.1 µM), for inactives: top-dose activity change, negative = inhibition | hit rate 0.25% among 71,000; further: potency means the concentration at half of the fitted maximal effect; on the % scale 0 is the no-effect control and ±100 the full control effect
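Reconstituted *E. coli* holoenzyme (0.35 nM Pol III, 1 nM beta, 154 nM SSB, 2 nM primase) was preincubated with compound for 15 min at RT. Synthesis on 1.4 nM ssM13Gori ran 35 min, then was stopped with PicoGreen/EDTA and read as dsDNA fluorescence.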
Tau fil binding = qHTS Assay for Tau Filament Binding. hit rate 2% among 71,000. recombinant tau filaments, thioflavin S fluorescence, 15 h; filaments grown with octadecylsulfate alongside compound. Potency, µM (top dose mostly 57.1 µM), without a hit: at the highest dose activity change, negative = inhibition. AID 596, 2007;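 further: potency means the concentration at half of the fitted maximal effect; on the % scale 0 is the no-effect control and ±100 the full control effect; actives lower thioflavin S fluorescence by blocking filaments or displacing dye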
Target sequence (P10636 whole entry, looked up): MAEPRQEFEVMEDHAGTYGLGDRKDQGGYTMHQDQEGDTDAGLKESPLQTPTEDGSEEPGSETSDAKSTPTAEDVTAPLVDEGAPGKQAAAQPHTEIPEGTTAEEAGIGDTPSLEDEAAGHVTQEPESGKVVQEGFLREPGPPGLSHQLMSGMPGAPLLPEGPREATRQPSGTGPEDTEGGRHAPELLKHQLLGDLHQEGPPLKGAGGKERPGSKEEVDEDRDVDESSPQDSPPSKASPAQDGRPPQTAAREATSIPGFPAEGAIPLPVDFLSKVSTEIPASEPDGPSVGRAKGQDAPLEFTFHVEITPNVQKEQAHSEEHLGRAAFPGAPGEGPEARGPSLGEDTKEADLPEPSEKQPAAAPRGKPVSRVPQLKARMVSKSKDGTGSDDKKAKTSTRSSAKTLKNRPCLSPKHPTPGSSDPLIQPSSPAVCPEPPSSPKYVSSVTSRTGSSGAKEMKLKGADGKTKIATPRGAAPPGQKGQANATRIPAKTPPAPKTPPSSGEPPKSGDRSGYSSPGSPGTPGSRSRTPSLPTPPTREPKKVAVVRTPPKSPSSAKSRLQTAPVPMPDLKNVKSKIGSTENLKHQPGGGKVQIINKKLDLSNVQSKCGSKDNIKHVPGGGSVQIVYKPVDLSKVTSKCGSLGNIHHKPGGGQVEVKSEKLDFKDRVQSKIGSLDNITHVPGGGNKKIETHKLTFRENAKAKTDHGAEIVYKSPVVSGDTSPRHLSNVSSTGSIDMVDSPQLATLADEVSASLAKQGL
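Tau 2 uM in ThS buffer dispensed; compound added; 60 uM ODS added (finals 1 uM tau, 30 uM ODS); 15 h 37 C; fluor ex450/em510.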
Numbers without * were called inactive; i = inactive; ? = inconclusive; · = no result shown; [ ] = dose if it differs, or a comment. Shown are actives, neighbours in structure and some others; about 3.2% of the full set was active somewhere. The call rests on the fitted dose curve; in most records, active means well fitted curve in the direction sought with a large enough effect; inconclusive means small, poorly fitted or top-dose-only effect, or another doubt; inactive means no such curve, though single readings can be large; an effect the other way counts as inactive or inconclusive.

SMILES	TsaE inh	p53ts 32C kill	p53ts 39C tox	ERK AVP block	Pol III holo inh	Tau fil binding
COc1cccc(CNc2cc(C)nc3nc(-c4ccc(C)cc4)nn23)c1	·	?	7.9µM*	·	·	·
COc1ccc(-c2cn3c(n2)sc2cc(C(=O)Nc4ccc(F)cc4Cl)ccc23)cc1	·	-23%	20µM*	·	·	·
CCCc1nn2c(=O)cc(COC(=O)c3ccccc3NC(=O)c3ccc(OCC)cc3)nc2s1	·	-11%	10µM*	·	·	·
COc1ccc(S(=O)(=O)NC2CCCCC2)cc1C	i	11%	17%	10%	-3%	-14%
CCCCOc1ccc(N2C(=O)CC(N(O)c3ccccc3)C2=O)cc1 (stereo not given)	i	-13%	-5%	-19%	-7%	-18%
O=C1CS/C(=N\C(=O)N2c3ccccc3Sc3ccccc32)N1	i	-3%	10%	5%	4%[11.4 µM]	3.2µM*
Oc1cccc(C(Nc2ccccn2)c2ccc3cccnc3c2O)c1Cl (stereo not given)	·	2%	7.9µM*	·	·	·
Cn1nc(C(=O)Nc2sccc2C(N)=O)ccc1=O	i	2%	-3%	-24%	-11%	25µM*
COc1ccc(NC(=O)C(=O)NCC(c2cccnc2)N2CCc3ccccc3C2)cc1 (stereo not given)	·	?	10µM*	·	·	·
Cc1ccc2nc(Cl)c3cc(C(=O)NC4CCC(C)CC4)sc3c2c1 (stereo not given)	·	6%	14%	·	·	·
CCC(=O)/C=C/C1C(C)=CCCC1(C)C (stereo not given)	i	3%[1.84 µM]	11%	12%	6%	-4%
COc1ccc(-c2nc(-c3ccc(NC(=O)c4ccc(Br)o4)cc3)no2)cc1OC	i	?	13µM*	2%	-8%	i
CCN1CCN(c2ccc(NC(=O)Cc3ccccc3)cc2)CC1	i	2%	9%	-8%	-2%	-19%
CCOc1ccccc1NC(=O)CSc1nc2c(c(=O)[nH]1)CCC2	·	7%	-1%	·	·	·
Cc1cccc(-n2ncc3c(Nc4c(C)cc(C)cc4C)ncnc32)c1	·	11%	-2%	·	·	·
O=C1C2=C(Nc3ccccc3SC2c2ccco2)c2ccccc21 (stereo not given)	i	18%	38%	?	0%	4µM*
CN(C)[C@H]1C(=O)C(C(=O)NCN2CCCC2)=C(O)[C@]2(O)C(=O)C3=C(O)c4c(O)cccc4[C@](C)(O)[C@H]3C[C@H]12	i	4%[9.22 µM]	13%[9.22 µM]	-5%[11.5 µM]	3.2µM*	-10%[11.4 µM]
NC(=O)c1ccc(N2CCCCC2)c(N2C(=O)CCC2=O)c1	i	-2%	3%	-13%	-13%	-6%
O=C(CSc1nc(-c2ccco2)cc(C(F)(F)F)n1)Nc1ccc2c(c1)OCO2	i	25%	-7%	8%	-6%	153%
COc1cc(-c2noc(CN3CCN(c4ccccc4)CC3)n2)cc(OC)c1OC	·	-4%	25µM*	·	·	·
Cc1ccccc1OCC(=O)Nc1ccc(OCc2cc(=O)n3ccccc3n2)cc1	·	1%	-5%	·	·	·
COc1cc(S(=O)(=O)NC2CCCCC2)ccc1Cl	i	47%	13%	-3%	-1%	16µM*
Cc1nc(N2CCOCC2)c2nc(-c3ccccc3)n(CC(C)(C)CN(C)C)c2n1	i	-2%	3%	1%	-6%	13%
Cc1ccc2c(c1)N(C(=O)CCC(=O)NCc1cccc(F)c1)CC(C)O2 (stereo not given)	·	10%	3%	·	·	·
CCOC(=O)c1ccc2c(c1)C1C=CCC1C(C(=O)O)N2 (stereo not given)	i	-4%	-6%	-23%	16µM*	?
SMILES	TsaE inh	p53ts 32C kill	p53ts 39C tox	ERK AVP block	Pol III holo inh	Tau fil binding
O=C(NCc1ccccc1Cl)C(=O)NCC(c1cccs1)S(=O)(=O)c1cccs1 (stereo not given)	·	2%	-11%	·	·	·
CCOc1ccccc1NC(=O)c1nc(S(=O)(=O)Cc2cccc(C)c2)ncc1Cl	·	16µM*	3.2µM*	·	·	·
Cn1c(O)c(N=N/C(=N/c2ccccn2)c2ccccn2)c2cc(Br)ccc21	·	-13%	-30%	·	·	·
Cc1ccc(N(C)C(=O)CN2C(=O)CCc3cc(S(=O)(=O)N4CCOCC4)ccc32)cc1	·	3%	-12%	·	·	·
CO[C@@H]1/C=C\CC(=O)N2CCC[C@@H]2C(=O)OC[C@@H](C)C(=O)OC[C@H]1C	·	8%[9.22 µM]	10%[9.22 µM]	-5%[11.5 µM]	·	·
CNc1nn(-c2cccc(Cl)c2)nc1N	i	4%	11%	2%	0%	16µM*
CC1CCCN(c2ncnc3c2cnn3-c2ccc(F)cc2)C1 (stereo not given)	·	2µM*	2µM*	·	·	·
CCOC(=O)C1=C(N2CCCCC2)c2cc3c(n2C1=O)CCCC3	i	-16%	-29%	?	0%	16µM*
Cc1ccc2nc3c(c(Nc4ccc(C)c(C)c4)c2c1)CCC3	·	?	10µM*	·	·	·
CCOc1ccccc1/C=C/c1onc(C)c1S(=O)(=O)N1CCC(C(=O)N(CC)CC)CC1	·	13%	-8%	·	·	·
c1ccc(Cn2c(-c3ccco3)nc3nc4ccccc4nc32)cc1	i	-11%	-13%	-12%	-4%	7.9µM*
CCOC(=O)c1cnc(-n2nc(C)cc2C)nc1Nc1ccc2c(c1)OCO2	i	-2%	1%	0%	-4%	6%
CCN1C(=O)/C(=C2/Sc3ccc(OC)cc3N2C)SC1=Nc1cccc(O)c1	i	?	-20%	-23%	-6%	3.2µM*
COc1cccc(-c2ccc3ncnc(NCc4ccccc4OC)c3c2)c1	i	9%	0%	?	0%	i
Cc1ccc2scc(N3CCCCC3)c(=O)c2c1	·	13µM*	16µM*	·	·	·
CCc1ccc(C(=O)c2cn(CC(=O)Nc3ccc4c(c3)OCO4)c3ccc(Cl)cc3c2=O)cc1	·	-28%	13µM*	·	·	·
CCn1c(C(O)c2ccccc2)nc2ccccc21 (stereo not given)	i	20%	1%	18%	3%	-1%
CCCn1cnc2c(c1=O)c1nc3ccccc3nc1n2CCC1=CCCCC1	i	3%	-9%	-14%	-5%	-15%
COc1ccc(F)cc1S(=O)(=O)NCCc1csc2nc(-c3cccc(C)c3)nn12	·	7%	-9%	·	·	·
O=C(Nc1ccc2nc(SCC(=O)N3CCCc4ccccc43)sc2c1)c1cccc(Cl)c1	·	-5%	25%	·	·	·
CC1CCCN(C(=O)c2cc3ccc4cccnc4c3[nH]2)C1 (stereo not given)	·	0.79µM*	1.6µM*	·	·	·
